In PubChem BioAssay (NCI) one finds growth data, which are given here for nine molecules.

Structures are written as SMILES. Compounds without any hit were thinned out: in the full panel of roughly 83,000, 20% have a hit.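 Activity criterion: percent growth below 10, measured after cells in 96-well plates were exposed to a single compound concentration for 48 hours.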 A number with no mark means an inactive call. Calls of active or inactive are those of the source.

Common to all, as to experiment: NCI-60 one-dose screen, 48 h (100 = growth as untreated, 0 = no growth, -100 = all killed)
The subject of one test is SR leukemia. The settings on record: 10 µM unless noted.
Another test concerns RPMI-8226 leukemia. As to conditions: 10 µM unless noted.
A further test concerns OVCAR-8 ovarian. As to conditions: 10 µM unless noted.
The subject of a further test is OVCAR-5 ovarian. As to conditions: 10 µM unless noted.
A further test deals with OVCAR-4 ovarian. The settings on record: 10 µM unless noted.
The test system of a further test is SK-OV-3 ovarian. As to conditions: 10 µM unless noted.
For a further test, the system named is IGROV1 ovarian. The settings on record: 10 µM unless noted.
A further test has as its system OVCAR-3 ovarian. As to conditions: 10 µM unless noted.
The subject of another test is HS 578T breast. The settings on record: 10 µM.
For a further test, the system named is NCI/ADR-RES ovarian. The settings on record: 10 µM unless noted.
The subject of the next test is T-47D breast. As to conditions: 10 µM unless noted.
A further test deals with MDA-MB-435 melanoma. As to conditions: 10 µM unless noted.
The subject of a further test is SW-620 colon. The settings on record: 10 µM unless noted.
Another test concerns MCF7 breast. The settings on record: 10 µM unless noted.
The subject of a further test is HCT-116 colon. The settings on record: 10 µM unless noted.
The next test relates to HCC-2998 colon. The settings on record: 10 µM.
In another test the test system is KM12 colon. The settings on record: 10 µM unless noted.
The next test relates to BT-549 breast. As to conditions: 10 µM unless noted.

With `Cc1cc(C(O)CN(C)C)cc2c1ccc1cc(C(C)C)ccc12` (configuration not stated), the growth was -19.6% (active) in the test on SR leukemia; -22.6% (active) in the test with RPMI-8226 leukemia; -46.5% (active) in the test on OVCAR-8 ovarian; 49.5% in the test with OVCAR-5 ovarian; -2.02% (active) in the test with OVCAR-4 ovarian; 83.7% in the test with SK-OV-3 ovarian. Also, the growth was -64.4% (active) in the test on IGROV1 ovarian; 64.7% in the test with OVCAR-3 ovarian; -0.73% (active) in the test with HS 578T breast; 59.8% in the test with NCI/ADR-RES ovarian; -33% (active) in the test with T-47D breast; -80.8% (active) with MDA-MB-435 melanoma. Besides, the growth is -89.8% (active) in the test on SW-620 colon; -99.8% (active) in the test on MCF7 breast; -100% (active) with HCT-116 colon; -89.1% (active) with HCC-2998 colon; -95.5% (active) in the test with KM12 colon.
With `O=C1CCC(=O)CC1`, the growth in the test on SR leukemia is 97.4%; in the test with RPMI-8226 leukemia, 110%; in the test with OVCAR-8 ovarian, 101%; in the test on OVCAR-5 ovarian, 92.3%; in the test with OVCAR-4 ovarian it was 113%; with SK-OV-3 ovarian, 112%. Also, the growth in the test on IGROV1 ovarian is 96.3%; with OVCAR-3 ovarian, 117%; with HS 578T breast it was 103%; in the test with NCI/ADR-RES ovarian, 104%; in the test with T-47D breast, 102%; in the test with MDA-MB-435 melanoma it was 102%. In addition, the growth in the test on SW-620 colon is 103%; in the test with MCF7 breast it was 101%; with HCT-116 colon it was 109%; with HCC-2998 colon, 99.9%; with KM12 colon it was 106%.
Consider `O=S1(=O)OC(c2ccc(O)c(Cl)c2)(c2ccc(O)c(Cl)c2)c2ccccc21`, for which the growth is 112% with SR leukemia; 104% in the test with RPMI-8226 leukemia; 87.5% with OVCAR-8 ovarian; 96.5% in the test on OVCAR-5 ovarian; 99.8% with OVCAR-4 ovarian; 101% in the test on SK-OV-3 ovarian. In addition, the growth in the test on IGROV1 ovarian was 91.2%; in the test with OVCAR-3 ovarian, 116%; in the test on HS 578T breast, 97%; in the test on NCI/ADR-RES ovarian, 105%; with T-47D breast, 97.2%; in the test on MDA-MB-435 melanoma, 113%. Further, the growth in the test on SW-620 colon was 100%; in the test with MCF7 breast it was 104%; in the test with HCT-116 colon, 99.8%; in the test on HCC-2998 colon, 103%; in the test with KM12 colon, 103%.
For `C[C@@H](C[C@H](CCO)c1cc(C(F)(F)F)cc(C(F)(F)F)c1)c1ccc2ccccc2c1`, the growth in the test on SR leukemia was 30.6%; with RPMI-8226 leukemia, 79.3%; in the test on OVCAR-8 ovarian it was 102%; with OVCAR-5 ovarian, 106%; with OVCAR-4 ovarian it was 94.6%; in the test on SK-OV-3 ovarian, 98.3%. The growth with IGROV1 ovarian was 75.3%; in the test with OVCAR-3 ovarian, 81%; with HS 578T breast it was 106%; in the test with NCI/ADR-RES ovarian it was 85.3%; with T-47D breast it was 55.2%; in the test with MDA-MB-435 melanoma, 38.8%. Besides, the growth in the test with SW-620 colon is 88.7%; with MCF7 breast, 78.9%; with HCT-116 colon, 67.6%; with HCC-2998 colon, 86.1%; with KM12 colon, 71.3%.
As to `COc1ccc(C(=O)N2c3ccccc3Sc3ccccc32)c(F)c1`, the growth is 23% with SR leukemia; 18.6% in the test with RPMI-8226 leukemia; 32.3% in the test with OVCAR-8 ovarian; 62.1% with OVCAR-5 ovarian; 49.2% in the test with OVCAR-4 ovarian; 38.3% in the test on SK-OV-3 ovarian. Further, the growth is 54.8% in the test on IGROV1 ovarian; -7.19% (active) with OVCAR-3 ovarian; 15.9% in the test with HS 578T breast; 1.71% (active) with NCI/ADR-RES ovarian; 40.2% in the test with T-47D breast; -37.6% (active) in the test on MDA-MB-435 melanoma. The growth was 15% in the test with SW-620 colon; 24.2% in the test on MCF7 breast; 20.1% with HCT-116 colon; 30.3% in the test with HCC-2998 colon; 22.7% in the test with KM12 colon.
As to `NS(=O)(=O)c1ccc(CCN2C(=O)/C(=C\c3ccc(Cl)cc3)C=C2c2ccc3ccccc3c2)cc1`, the growth was 83.3% in the test with SR leukemia; 89.6% in the test with RPMI-8226 leukemia; 83.7% in the test with OVCAR-8 ovarian; 89.5% in the test on OVCAR-5 ovarian; 95.3% with OVCAR-4 ovarian; 84% with SK-OV-3 ovarian. For the same molecule, the growth with IGROV1 ovarian is 94.2%; with OVCAR-3 ovarian, 104%; in the test on HS 578T breast, 101%; with NCI/ADR-RES ovarian, 95.3%; with T-47D breast, 71.8%; with BT-549 breast, 95.1%. Moreover, the growth in the test on MDA-MB-435 melanoma was 97%; in the test on HCT-116 colon, 89.5%; with HCC-2998 colon, 94.8%; with KM12 colon it was 93%.
Take `CCN(CC)c1cc2oc3cc(N)cc(=N)c-3nc2cc1C`: the growth is 30.4% in the test with SR leukemia; 43.4% in the test with RPMI-8226 leukemia; 2.1% (active) in the test with OVCAR-8 ovarian; 32.3% in the test with OVCAR-5 ovarian; -6.55% (active) in the test on OVCAR-4 ovarian; 103% in the test with SK-OV-3 ovarian. Further, the growth in the test with IGROV1 ovarian is 50.9%; with OVCAR-3 ovarian it was 24.7%; in the test with HS 578T breast, 37.4%; in the test with NCI/ADR-RES ovarian it was 1.37% (active); with T-47D breast, 39%; with MDA-MB-435 melanoma, -64.8% (active). Further, the growth in the test on SW-620 colon is 24.1%; in the test with MCF7 breast, 1.63% (active); in the test on HCT-116 colon, -12.2% (active); with HCC-2998 colon, 100%; in the test with KM12 colon it was 40.2%.
On to `N#Cc1c(C(F)(F)F)cc(Nc2ccc3nc(NCCN4CCCC4)oc3c2)n2c1nc1ccccc12`, for which the growth in the test on SR leukemia was 0.701% (active); with RPMI-8226 leukemia, 44.6%; in the test on OVCAR-8 ovarian, 65.7%; in the test with OVCAR-5 ovarian, 137%; with OVCAR-4 ovarian, 64.2%; in the test on SK-OV-3 ovarian, 89.9%. Further, the growth in the test on IGROV1 ovarian is 79.6%; with OVCAR-3 ovarian it was 91.6%; in the test with HS 578T breast, 100%; with NCI/ADR-RES ovarian it was 86.5%; in the test on T-47D breast it was 66.9%; in the test with MDA-MB-435 melanoma it was 90.8%. Moreover, the growth in the test on SW-620 colon was 37.4%; with MCF7 breast it was 38.9%; in the test with HCT-116 colon it was 17.9%; in the test on HCC-2998 colon, 68%; with KM12 colon it was 73.9%.
As to `CCOc1ccc(N=C(C)Nc2ccc(OCC)cc2)cc1`, the growth is 84.5% in the test on SR leukemia; 116% in the test on RPMI-8226 leukemia; 106% in the test on OVCAR-8 ovarian; 104% in the test with OVCAR-5 ovarian; 104% with OVCAR-4 ovarian; 121% in the test with SK-OV-3 ovarian. For the same molecule, the growth in the test with IGROV1 ovarian was 106%; with OVCAR-3 ovarian it was 133%; in the test with HS 578T breast it was 106%; with NCI/ADR-RES ovarian, 101%; in the test with T-47D breast, 105%; in the test with MDA-MB-435 melanoma, 115%. Besides, the growth in the test on SW-620 colon was 104%; in the test with MCF7 breast it was 102%; in the test on HCT-116 colon it was 104%; in the test on HCC-2998 colon it was 104%; in the test on KM12 colon, 117%.
